Whole data set: some 24,000 sequences, median “enrichment r” near 0.99, cut for the highest 2% near 3.7. For the sample, the highest values were picked, then their nearest neighbours and some sequences at random.
T1: UNK ZnF1-3 (human, UniProt Q9C0B0 31-174)
T1 sequence: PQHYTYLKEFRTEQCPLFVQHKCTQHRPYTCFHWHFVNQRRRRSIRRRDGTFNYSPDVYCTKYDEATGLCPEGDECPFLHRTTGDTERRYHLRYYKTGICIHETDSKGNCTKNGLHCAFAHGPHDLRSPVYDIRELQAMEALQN

B1: chr5:61651017:61651018:+_ENSG00000068796_ENST00000381103|hu_hu|FALSE|FALSE (ssRNA)
RNA: GGGAGUUCUACAGUCCGACGAUCCCUAUGUUCAUCAAUAGGAUCUGCUGUUGUUAAUGGUCUAUAAUCCAAACUUCCUCUAAAGUCUCUGAUCAUACACAUAAUUUCAUAAUUUGGGUUUGUAGCAUCAACGUCCUGGGCUCUCAACAGAGGAUUGAGCAUCA
B2: chrX:131339380:131339381:-_ENSMUSG00000033436_ENSMUST00000035559|mus_hu|FALSE|FALSE (ssRNA)
RNA: GGGAGUUCUACAGUCCGACGAUCACUGAGAAGUUUCUUCAACAUAUCUGGAUUUUCAGCAAAAUUCGAAAGGAUUUUCAAAAUCUCAACCUUGAUUUUUCCACCUCCCUGAGAUAGCAAACGGAAAAAGUUUGCAAUGGAAUUCAACAGAGGAUUGAGCAUCA
B3: chr8:95500983:95500984:-_ENSG00000164944_ENST00000437199|hu_hu|hu_hu_hu_mus_True|58_68 (ssRNA)
RNA: GGGAGUUCUACAGUCCGACGAUCAGAACACAUCUAUCGAGUAAAGGACCGUACAUGACGGCCUCUAACCACUGCCUCCACUAACAACUUUCCUCUCGAGCCUCCACUGCCGCUAUUUGUACUAGCCCAGGACGGUCCCAGGCCCAACAGAGGAUUGAGCAUCA
B4: 37721237_37722996_1653_CDS_ENSG00000082068_ENST00000265107|human|control|control (ssRNA)
RNA: GGGAGUUCUACAGUCCGACGAUCUGCCUUCCGCUGGGUUUUAACCACACAUAAUUUUGCUCCCCUCUGACUCUUGUUGGGGUCGUAAUAGACUUUAGCCAAUCCAUUUCCAGUUCCAACCAUGAUCUGGUUCAGCUUUGGAUGCAACAGAGGAUUGAGCAUCA
B5: 55795476_55800851_1969_CDS_ENSG00000138041_ENST00000407823|human|control|control (ssRNA)
RNA: GGGAGUUCUACAGUCCGACGAUCCCGCCUCAUAAAGCGAAGGGCACACAAGGCCAGAAAAGUGUGCUUUGAAUUCAUCAAGACCAAGACUCUUCUUAGCAAGUCCUUGUUCAUAAUAUAGUUUUUUAUGUGAUAUGUGUGAUGCAACAGAGGAUUGAGCAUCA
B6: chr19:8913615:8913616:-_ENSMUSG00000071658_ENSMUST00000096259|mus_hu|mus_mus_mus_hu_False|1_98 (ssRNA)
RNA: GGGAGUUCUACAGUCCGACGAUCAGGGUACCAAAACACCCUGCCUCAAAUGGGUGCCCCACCCAGUAGGGAGUUGCAGCUGAAAGUAUCUGAUGCAGAAGCAGUGACUAUACGAAAGGAGGCCCCUGGGGAGGGCCCGAGAUCCAACAGAGGAUUGAGCAUCA

Biological target: T1, UNK ZnF1-3
Assay: nsRBNS (natural sequence RNA bind-n-seq); RBNS binding buffer (assumed for nsRBNS): 25 mM Tris pH 7.5, 150 mM KCl, 3 mM MgCl2, 0.01% Triton X-100, 500 ug/ml BSA, 20 U/ml SUPERase-In, 4 C; UNK is unkempt and MSI1 is Musashi-1; names of the RNAs are library labels; protein concentration not given here; high values mean tight binding

Binder | binding signal [enrichment R]
B1 | 1.64
B2 | 0.897
B3 | 1.3
B4 | 0.501
B5 | 2.04
B6 | 1.7

From PMC12136788
